Data taken from PubChem BioAssay AID504434 (National Center for Advancing Translational Sciences (NCATS), 2011).
Records with an inconclusive call do not appear. Active and inactive are the calls of the source. The call rests on the fitted dose curve; in most records, active means well fitted curve in the direction sought with a large enough effect; inconclusive means small, poorly fitted or top-dose-only effect, or effect the other way, or another doubt; inactive means no such curve, though single readings can be large or run the other way.

assay: Secondary Assay for lipid storage modulators: AML12 cell LDSA assay for probe SAR; details: AML12 lipid droplet accumulation, BODIPY 493/503 imaging, oleate; series mostly up to 46.1 µM; activity change, negative = inhibition: at the top concentration
From the text: NIH Molecular Libraries Probe Production Centers Network [MLPCN] NIH Chemical Genomics Center [NCGC] MLPCN Grant: 1 R03 MH085686-01 Assay Submitter (PI): Beller, Mathias; Max-Planck-Institut fur Biophysikalische Chemie NCGC Assay Overview: Storing lipids as a reservoir for energy or the anabolism of elementary metabolites is a common feature of probably all cells and is conserved from bacteria to humans. The universal cellular lipid storage organelle is the so-called lipid storage droplet (LD). Although ubiquitous, LDs share a simple structure composed of a hydrophobic core that harbors the storage lipids, which is shielded by a droplet-specific phospholipid monolayer to which proteins are attached. The current model of LD biogenesis involves an incorporation of the lipid core into the membrane leaflets of the endoplasmic reticulum (ER) followed by a subsequent budding-like maturation of a LD, which ultimately pinches off. Once released, LD volume can increase by localized lipogenesis or fusion of existing droplet. Storage lipids are re-mobilized enzymatically by lipase activity. Lipase regulation in the adipocyte is heavily studied and involves multiple components including catecholamine signaling, the LD-associated proteins Perilipin and comparative gene identification (CGI-58) and at least two lipases named hormone sensitive lipase (HSL) and adipocyte triglyceride lipase (ATGL). LD regulation outside of the adipocyte is poorly understood and only few components are known. However, there is an urgent need to learn more about ectopic fat depots as mislocalized storage of lipids, for example in the liver or muscle, is an eminent health problem associated with insulin resistance or the metabolic syndrome.
NCGC Assay Protocol Summary: The assay was performed with AML12 cells, using an oleic acid feeding protocol similar to the S3 assay. We dispensed 4 uL of cells to give 700 cells/well into Greiner bio-one 1,536-well plates (black walled, clear bottom). Triacsin C (Sigma-Aldrich T-4540), an inhibitor of long-chain fatty acyl CoA synthetase that blocks synthesis of triglycerides, was used as a positive control for lipid under-storage using a final concentration of 20 uM. The orexin antagonist, SB408124 - previously identified to stimulate lipid over-storage, was used as a positive control for lipid over-storage using a final concentration of 20 uM. A total of 23 nL of compound solution of different concentrations were transferred to the assay plates using a Kalypsys pin tool equipped with a 1,536-pin array containing 10-nL slotted pins (FP1S10, 0.457-mm diameter, 50.8 mm long; V&P Scientific). One microliter of oleic acid was added (400 uM final concentration), and the plate was lidded with stainless steel rubber gasket lined lids containing pinholes. After 18-24 h incubation at […] and 95% humidity, 4 uL of the dyes BODIPY 493/503 (Molecular Probes) and the Cell Tracker Red CMTPX dye (Molecular Probes) were added to the wells to stain lipid droplets and enumerate cell number, respectively. Fluorescence was detected by excitation of the fluorophores with a 488-nm laser on an Acumen Explorer (TTP Lab Tech). The total intensity in channel 2 (500-530 nm) reflected lipid droplet accumulation. Cells were detected using channel 3 (575-640 nm) with 5-um width and 100-um depth filters. The ratio of the number of objects in PMT channel 2 over the number of objects in PMT channel 3 was also calculated. Percent activity was computed relative to an internal control (100% inhibited lipid droplet deposition due to the presence of 20 uM Triacsin C), which was added to 32 wells/plate.

Activity change, negative = inhibition, inactive:
O=C(NC1CCCc2c1cnn2-c1ccc(F)cc1F)c1ccn[nH]1 (stereo not given) -31.6%, S=C(Nc1cc(Cl)ccc1Oc1ccccc1)N1CCN(c2ncccn2)CC1 10%, CC1=C(C(=O)NC2CCCc3c2cnn3-c2ccc(F)cc2F)OCCO1 (stereo not given) -10.5%, O=C(Cc1cccs1)Nc1nc(-c2ccc3c(c2)CCC3)cs1 12.9%, CN(C)CC(=O)NC1CCCc2c1cnn2-c1ccc(F)cc1F (stereo not given) 5.26%, O=C(NC1CCCc2c1cnn2-c1ccc(F)cc1F)c1cnon1 (stereo not given) -39.5%, CCOC(=O)C1CCN(C(=O)C(C)(C)NC(=O)Nc2ccc([N+](=O)[O-])cc2)CC1 -39.6%, O=C(NC1CCCc2c1cnn2-c1ccc(F)cc1F)C1CCCCC1 (stereo not given) 5.26%, CCOC(=O)C1CCN(C(=O)C(C)(C)NC(=O)Nc2cccc(-c3csc(C)n3)c2)CC1 -30.2%, O=C(NC1CCCc2c1cnn2-c1ccc(F)cc1F)c1c(F)cccc1Cl (stereo not given) 0%, COc1ccccc1NC(=S)N1CCN(c2cc(Cl)ccc2C)CC1 -20%, COc1ccc(CCNC(=O)c2cc3sc(C)cc3n2C)cc1OC 8.57%, COc1ccc(NC(=S)N2CCN(c3cccc(Cl)c3)CC2)c(OC)c1 15.7%, CCOc1ccc(CCNC(=O)c2cc3sccc3n2C)cc1OCC -27.6%, CC(C)(C)n1ncc2c(=O)n(Cc3ccc(-c4ccccc4C#N)cc3)cnc21 1.32%, O=C(Nc1cccc2nn(-c3ccc(F)cc3)cc12)c1ccccn1 -9.21%, Cc1ccc(C)c(-c2csc(NC(=O)CSc3nnc(Nc4ccc(OC(F)(F)F)cc4)s3)n2)c1 15.7%, O=C(NC1CCCc2c1cnn2-c1ccc(F)cc1F)c1cccc(F)c1F (stereo not given) -1.43%, CCOC(=O)C1CCN(C(=O)C(C)(C)NC(=O)Nc2ccc(OC)c(Cl)c2)CC1 -44.8%, O=C(CSc1nnc(NCc2ccccc2)s1)Nc1nc(-c2ccc(F)c(F)c2)cs1 30%, O=C(Cc1cccs1)Nc1nc(-c2ccncc2)cs1 10%, COc1ccc(-c2cnc(SCC(=O)Nc3nc(C)cs3)n2Cc2ccco2)cc1 -16.5% [at 30.7 µM], CCOC(=O)C1CCN(C(=O)C(C)(C)NC(=O)Nc2cccc(C(=O)OC)c2)CC1 -29.2%, O=C(NC1CCCc2c1cnn2-c1ccc(F)cc1F)c1cnsn1 (stereo not given) -14.3%, Cc1ccc(-c2cnc(SCC(=O)Nc3nc(C)cs3)n2Cc2ccco2)cc1 -24.1%, Cc1ccc(-c2cnc(SCC(=O)Nc3nccs3)n2Cc2ccco2)cc1 -10.1%, O=C(NC1CCCc2c1cnn2-c1cc(F)cc(F)c1)c1cccc2nccnc12 (stereo not given) -45.6% [at 30.7 µM], CCOC(=O)C1CCN(C(=O)C(C)(C)NC(=O)Nc2ccc(N)cc2)CC1 -8.33%, CCOc1ccc(NC(=O)NC2(C(=O)N3CCCCC3)CCCCC2)cc1 -27.8%, Cc1ccc(CC(=O)Nc2nc(-c3cccs3)cs2)cc1 -12.9%, Cc1cccc(-c2ccc3ncnc(NCc4cccc(F)c4)c3c2)c1 -19.7%, O=C(Cc1cccs1)Nc1nc(-c2ccc(F)cc2)cs1 4.29%, CCn1c(C(=O)NCCc2ccc(OC)c(OC)c2)cc2sccc21 -25%, COc1ccc(Cl)cc1NC(=S)N1CCN(c2ccccc2)CC1 -22.9%, COc1ccc(Cl)cc1NC(=S)N1CCN(c2ccc(F)cc2)CC1 -21.4%, CCOC(=O)C1CCN(C(=O)C(C)(C)NC(=O)Nc2ccc3ccccc3c2)CC1 -61.8%, O=C(NC1CCCc2c1cnn2-c1ccc(F)cc1F)c1ccncc1 (stereo not given) -15.8%, O=C(CSc1nnc(NCc2ccccc2)s1)Nc1nc(-c2cccc(Br)c2)cs1 18.6%

Potency, active:
COc1ccc(CCNC(=O)c2cc3sccc3n2Cc2ccc(F)cc2)cc1OC 3150 nM, COc1ccc(CCNC(=O)c2cc3sccc3n2Cc2ccc(Cl)cc2)cc1OC 30.7 nM
